Data: PubChem BioAssay (NCATS)
Values joined by “and” are separate entries in the source; they are usually repeats but may differ in a detail not shown here. Equal values may be shown once. Results filed as inconclusive are left out. Where a call stands in place of a potency, no number is given. Active and inactive are the calls of the source. The call rests on the fitted dose curve; in most records, active means well fitted cell-killing curve with a large enough effect; inconclusive means small, poorly fitted or top-dose-only effect, or effect the other way; inactive means no such curve, though single readings can be large or run the other way.

Tests used:
[1] = Viability qHTS for spleen associated tyrosine kinase inhibitor (SYKi) naive MV4-11 cells (AID 1963823); further: nearly all actives have a fitted effect of over 40% in size
How it was run: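 Seeding of 500 SYKi-naive MV4-11 cells per well onto pre-dispensed compounds preceded a 72 hr incubation at 37 C. Luminescent CellTiter-Glo signal, read after 10 min at room temperature, reflected viable cells.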

[2] = Viability qHTS for spleen associated tyrosine kinase inhibitor (SYKi) drug resistant MV4-11 cells (AID 1963824); further: nearly all actives have a fitted effect of over 35% in size
How it was run: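 CellTiter-Glo luminescence, read 10 min after reagent addition, reports viability after a 72 hr compound exposure. Cells are an MV4-11 line made resistant to SYK inhibition, seeded at 500 per well onto compound-containing plates.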
Potency means the concentration at half of the fitted maximal effect.

SMILES | Potency [1] | Potency [2]
Cc1cc(CNC(=O)c2cc(C(=O)NCc3ccc(F)c(C)c3)ncn2)ccc1F | inactive | inactive
Cc1ncc(Cl)cc1NCc1ccc(C(=O)NC(CC2CCCC2)C(=O)NC2CC2)s1 (stereo not given) | 20.6 µM (active) | 18.6 µM (active)
C/C(=C\CCC(C)C1CC(O)C2(C)C3CCC4C(C)(C)C(OC5OCC(O)C(O)C5O)CCC45CC35CC(O)C12C)C(=O)O (stereo not given) | inactive | inactive
Cn1cnc2c(NCc3ccccc3)nc(NCCO)nc21 | inactive | inactive
C[C@@H]1CC[C@]2(C(=O)O[C@@H]3O[C@H](CO)[C@@H](O)[C@H](O)[C@H]3O)CC[C@]3(C)C(=CCC4[C@@]5(C)C[C@@H](O)[C@H](O)[C@](C)(C(=O)O)C5CC[C@]43C)[C@@H]2[C@]1(C)O (stereo not given in full) | inactive | inactive
COc1ccc2c(c1)O[C@H](O[C@@H]1O[C@H](CO)[C@@H](O)[C@H](O)[C@H]1O)C(=O)N2 | inactive | inactive
O=C(O)/C=C/c1ccc(O)c(O[C@@H]2O[C@H](CO)[C@@H](O)[C@H](O)[C@H]2O)c1 | inactive | inactive
C=C1/C(=C/C=C2\CCC[C@]3(C)[C@@H]([C@H](C)/C=C/[C@H](O)C4CC4)CC[C@@H]23)C[C@@H](O)C[C@@H]1O | 0.0326 µM (active) | 0.731 µM (active)
C[C@@H]1[C@H]2[C@H](O[C@@H]3O[C@H](CO)[C@@H](O)[C@H](O)[C@H]3O)OC=C(C(=O)O)[C@H]2C[C@@H]1O | inactive | inactive
CCC(=O)O[C@]1(C(=O)CCl)[C@@H](C)C[C@H]2[C@@H]3CCC4=CC(=O)C=C[C@]4(C)[C@@]3(F)[C@@H](O)C[C@@]21C | 4.73 µM (active) and 10.5 µM (active) | 15 µM (active) and 14.8 µM (active)
